Screening results deposited in PubChem BioAssay by National Center for Advancing Translational Sciences (NCATS).
Compounds with a hit are over-represented: about 0.62% of the library has one in this group of screens.
gsp antagonist = qHTS for Antagonists of gsp, the Etiologic Mutation Responsible for Fibrous Dysplasia/McCune-Albright Syndrome: qHTS; gsp-mutant cells, cAMP HTRF, 30 min; Potency, µM (doses to about 76.9 µM), without a hit: at the top dose activity change, negative = inhibition, most hits filed as inhibitors; 340,000 compounds, 0.4% hits; calls by dose curve; cell line not stated here;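 note: intracellular cAMP measured with PDE inhibitor Ro 20-1724 present during compound exposure; % is set by controls: 0 for no effect and ±100 for the full control effect; nearly all actives have a fitted effect of over 65% in size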
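Cells, 2000/well, grown 16–24 h in DMEM 10% FBS with 0.5 mg/ml G418, then compounds plus […] (300 uM addition stock), 30 min at 37C. cAMP read by HTRF (cAMP-d2 and anti-cAMP antibody-K in lysis buffer) after 30 min RT.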
gsp agonist = qHTS for Agonist of gsp, the Etiologic Mutation Responsible for Fibrous Dysplasia/McCune-Albright Syndrome: qHTS; gsp mutant cells, cAMP HTRF, 30 min; Potency, µM (titrated, usually from 76.9 µM), for inactives: at the top dose activation (cAMP increase), most hits filed as activators; 340,000 compounds, 0.13% hits; active = well fitted activation curve with a large enough effect; inconclusive = small, poorly fitted or top-dose-only effect, or another doubt; inactive = no such curve, though single readings can be large or run the other way; cell line not stated here;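 note: phosphodiesterase inhibitor Ro 20-1724 added with compounds to block cAMP breakdown; nearly all actives have a fitted effect of over 60% in size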
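Cells in DMEM/10% FBS with G418 were pretreated with compounds in DMSO plus […] (300 uM stock) for 30 min at 37C. cAMP was measured by HTRF (cAMP-d2 plus anti-cAMP antibody-K) after 30 min at room temperature.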
ASM inhibitor = Inhibitors of Secretory Acid Sphingomyelinase (S-ASM): qHTS; Potency, µM (series often up to 57.5 µM), without a hit: at the top dose activity change, negative = inhibition, hits mostly inhibitors; placental ASM, HMU-PC fluorogenic substrate, 60 min; AID 504937, 2011; 340,000 compounds, 0.006% hits; active = well fitted inhibition curve with a large enough effect; inconclusive = small, poorly fitted or top-dose-only effect; inactive = no such curve, though single readings can be large or run the other way
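HMU-PC0 cleavage (9 uM final) by human placental ASM, 60 min at 37 °C following 10 min compound exposure at RT; stopped at pH 10, fluorescence Ex 386/Em 447 nm.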
Chronic BCR inh = qHTS Assay to Find Inhibitors of Chronic Active B-Cell Receptor Signaling; AID 493014, 2011; 340,000 compounds, 0.05% hits; Potency, µM (highest dose often 46.1 µM), without a hit: top-dose activity change, negative = inhibition, actives largely listed as inhibitors; ABC-DLBCL IkBa-CBG/CBR reporter, luminescence ratio, 4 h; active = well fitted inhibition curve with a large enough effect in the signal ratio, with a control signal flat, not every such curve was filed as active; inconclusive = small, poorly fitted or top-dose-only effect, or effect the other way, or a change in a side signal; the % refers to the signal ratio;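 note: plate controls were basal doxycycline-induced cells for no effect and cells given 10 µM MG132 for full effect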
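TMD8 ABC-DLBCL cells carrying doxycycline-inducible green luciferase fused to IkappaBalpha plus unfused red luciferase were exposed to compounds (up to 46 uM) for 4 hrs at 37C. Activity came from the overlap-corrected green/red luminescence ratio.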
MBNL1-CUG inh = qHTS Assay for Inhibitors of MBNL1-poly(CUG) RNA binding; Muscleblind-like protein 1 (Homo sapiens), Q9NR56; Potency, µM (highest dose often 57.5 µM), without a hit: top-dose activity change, negative = inhibition, actives largely listed as inhibitors; TR-FRET MBNL1-His/biotin-(CUG)12 binding, 665/545 ratio; 280,000 compounds, 0.036% hits; active = well fitted inhibition curve with a large enough effect in the signal ratio, with a control signal flat, not every such curve was filed as active; inconclusive = small, poorly fitted or top-dose-only effect, or effect the other way, or a change in a side signal; inactive = no such curve, though single readings can be large or run the other way; the % refers to the signal ratio; note: % is set by controls: 0 for no effect and ±100 for the full control effect
Target sequence (Q9NR56 whole entry, looked up): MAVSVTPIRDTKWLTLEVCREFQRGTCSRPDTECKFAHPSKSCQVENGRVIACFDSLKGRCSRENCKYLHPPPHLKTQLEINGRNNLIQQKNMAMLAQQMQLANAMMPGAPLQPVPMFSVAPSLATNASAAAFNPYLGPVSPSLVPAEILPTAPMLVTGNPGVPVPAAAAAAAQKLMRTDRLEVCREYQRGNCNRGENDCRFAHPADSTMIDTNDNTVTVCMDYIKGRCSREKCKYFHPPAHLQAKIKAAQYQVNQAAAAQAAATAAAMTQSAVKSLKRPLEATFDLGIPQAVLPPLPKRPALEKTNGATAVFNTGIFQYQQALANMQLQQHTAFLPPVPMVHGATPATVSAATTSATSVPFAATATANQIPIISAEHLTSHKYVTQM
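TR-FRET between His-tagged MBNL1 and biotin-(CUG)12 RNA, detected with Tb anti-His antibody (0.055 ng/ul) and streptavidin-XL665 (5 nM), 60 min at room temperature. Compounds titrated 92 nM to 58 uM; 665/545 nm ratio normalized to buffer and complex controls.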
Active calls of the source: *; ? = inconclusive; · = not tested or not shown; ! = not active in a repeat; [ ] = dose if it differs, or a comment. Potency is the fitted concentration of half-maximal effect.

SMILES | gsp antagonist | gsp agonist | ASM inhibitor | Chronic BCR inh | MBNL1-CUG inh
O=C1C2C3C=CC(C4CC34)C2C(=O)N1c1cccc2ccccc12 (stereo not given) | 10% | 5% | -3% | 1% | 2%
Cc1cc2cc(CN3C(=O)c4ccccc4C3=O)ccc2n1C | 21% | 32µM* | -1% | 1% | 10%[11.5 µM]
C=CCn1c(C)nnc1SCC(=O)Nc1ccccc1C(=O)NC1CC1 | 21% | -25% | · | -1% | ·
CC12CCC(=O)N1C(C(=O)NNC(=O)COc1ccc(Br)cc1)CS2 (stereo not given) | 13% | -11% | -5% | -10% | ·
Cc1ccc([N+](=O)[O-])cc1N=Nc1c(-c2ccc([N+](=O)[O-])cc2)[nH]n(C(N)=S)c1=O | 13µM* | -2% | -5% | ? | 4%
O=C(Nc1ccc2c(c1)N(C1CCCC1)C(=O)c1ccccc1S2)c1ccc(F)cc1 | · | · | · | 13% | ·
Cc1cc(C)c(Nc2cc(S(=O)(=O)O)c(N)c3c2C(=O)c2ccccc2C3=O)c(C)c1 | 28µM* | -16% | 9% | 1% | ?
O=C1NC(=S)S/C1=C/c1ccc(N2CCOCC2)o1 | ? | 29% | -5% | ? | ?
CCCn1c(CN2CCCCC2C)nc2c1c(=O)n(C)c(=O)n2C (stereo not given) | 8% | -74% | 2% | ? | -2%
CN(Cc1ccccc1)c1ccc(C(CC(N)=O)NC(=O)c2ccccc2)cc1[N+](=O)[O-] (stereo not given) | 1% | -9% | -7% | -9% | ?
O=C(Cc1ccccc1)NNC(=O)c1ccccc1C(=O)O | 11µM* | ? | -3% | ? | -4%
O=C(N=C1SC2CS(=O)(=O)CC2N1c1ccccc1C(F)(F)F)C1CCCO1 (stereo not given) | 11% | -20% | 0% | 5% | -1%
Oc1ccc(-c2nc3cnccn3c2Nc2ccc3c(c2)OCCO3)cc1 | -27% | 9% | -3% | 18µM* | ?
O=C(/C=C\c1ccccc1OC(=O)c1ccccc1F)c1cc2ccccc2o1 | -8% | -1%[15.4 µM] | -2% | 13µM* | 24%
Cc1noc(C)c1CSc1nc2ccccc2nc1NS(=O)(=O)c1ccc(Cl)cc1 | 32µM* | 19% | 51% | 5% | 20%
O=C(Cn1cnc2c(oc3ccccc32)c1=O)NCC1CCCO1 (stereo not given) | 29% | 7.1µM* | 3% | 6% | -3%
Cc1cc(NC(=O)CSc2nc(C(C)(C)C)nc3ccccc23)no1 | 22% | 25µM* | 4% | 1% | 2%
COc1cccc(CNC(=O)CN2c3cccc4cccc(c34)S2(=O)=O)c1 | 2% | -19% | 23% | ? | ·
COCCN1C(=O)/C(=C/c2ccc(Oc3ccc([N+](=O)[O-])cn3)c(OC)c2)SC1=Nc1ccccc1 | -1% | -23% | -4% | -1% | 3%
COc1ccc(CCNC(=O)c2cc(-c3ccccc3)c(N3CCOCC3)s2)c(OC)c1OC | 32µM* | -18% | -2% | 13% | 8%
COCCCNC(=S)N1CCN(c2nc(-c3ccccc3)cs2)CC1 | 32µM* | ? | -11% | -3% | -4%
C/C(=N/NC(N)=S)c1ccc(Br)s1 | 12% | 28% | -3% | 20µM* | ?
O=[N+]([O-])c1c(Nc2cccc(O)c2)cc(Cl)c2nonc12 | 35µM* | 1% | -3% | ? | ?
O=C(NCc1cccnc1)Nc1ccc(Cl)cc1 | 11µM* | 29% | 1% | -2% | -10%
OC1(c2ccc(Cl)cc2)CCN(Cc2cn[nH]c2-c2ccc(F)cc2)CC1 | 5% | 17% | -1% | -18% | ·
SMILES | gsp antagonist | gsp agonist | ASM inhibitor | Chronic BCR inh | MBNL1-CUG inh
COc1cccc(CN2CCNC(=O)C2CC(=O)NCC(C)(C)N2CCOCC2)c1OC (stereo not given) | 6% | -2%[15.4 µM] | 4% | -3% | 3%
COc1cccc(-c2nc(C(=O)NCC3CCCO3)cc3c2[nH]c2ccccc23)c1 (stereo not given) | 13µM* | · | 21% | ? | 3%
O=C(C[n+]1ccccc1)N/N=C/c1ccc(Br)cc1 | -3% | 12% | -7% | 0% | ·
CCc1nnc(NC(=O)CSc2nc(-c3ccccc3)nc3ccccc23)s1 | 19% | 7.9µM* | 0% | 0% | ·
O=C(O)c1ccc2c(c1)C(=O)N(c1cccc3ccccc13)C2=O | 0% | 2%[15.4 µM] | 7% | -1% | ?
CCc1ccccc1NC(=O)C1=CN2CCS(=O)(=O)N=C2C=C1 | 9% | -7% | 4% | -2% | ·
Cc1cc(=O)[nH]c(SCC(=O)C23CC4CC(CC(C4)C2)C3)c1C#N | 35µM* | 19% | 4% | ? | -4%
CC1=NN(c2cccc(C(=O)O)c2)C(=O)/C1=C\C=C/c1ccccc1 | 28µM* | -7%[15.4 µM] | -1% | ? | 2%
Cc1cc(NS(=O)(=O)c2ccc(Nc3nc(-c4ccc(O)cc4)cs3)cc2)no1 | -18% | -32% | ? | 1% | -14%
COc1ccc2c(C)cc(SCC(=O)NC3CCCC3)nc2c1 | 14% | 11µM* | 1% | -1% | ·
Cc1nonc1NC(=O)CSc1nc(CCC2CCCC2)nc2ccccc12 | -11% | 20µM* | -17% | ? | -2%
C/C(=N/NC(=O)COc1cc(C)ccc1C(C)C)C(=O)O | -2% | ? | 9% | 10µM* | -10%
C#Cc1cccc(NC(=O)c2ccc3c(c2)C(=O)N(Cc2cccnc2)C3=O)c1 | 40µM* | 33%[15.4 µM] | -9% | -12% | ?
Cc1cccc(CNc2ncnc3ccc(-c4cccc(Cl)c4)cc23)c1 | · | · | · | -25% | ·
C[C@@]12C(=O)OC(=O)[C@]1(C)C1CCC2O1 | 2% | · | -9% | ? | ·
Cc1cc(=O)c2c(=O)[nH][nH]c2[nH]1 | · | 14% | · | · | ·
